From PubChem BioAssay (NCATS)
Records with an inconclusive call do not appear. Active and inactive are the calls of the source. The call rests on the fitted dose curve; in most records, active means well fitted inhibition curve with a large enough effect; inconclusive means small, poorly fitted or top-dose-only effect; inactive means flat fitted curve, though single readings scatter.

experiment: qHTS drug screen for cell cycle checkpoint inhibitors in PARPi-resistant BRCA-mutant ovarian cancer cell lines. (AID 1963452); settings: PEO1/OlaR viability, CellTiter-Glo luminescence, 96 h; measured here: PEO4 Z-AUC; stronger effect = lower value
Method in brief: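 PEO1, PEO4 and PEO1/OlaR ovarian cancer cells, 600 per well, exposed 96 h at 37C to a dilution series. Viability read by CellTiter-Glo luminescence, normalized to DMSO and empty wells; activity summarized as Z-AUC.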

Row | Structure (SMILES) | Z-AUC
1 | Nc1nc(Cl)nc2c1ncn2[C@@H]1O[C@H](CO)[C@@H](O)[C@@H]1F | -1.97
2 | CCN1CCN(C(=O)N[C@@H](C(=O)N[C@@H]2C(=O)N3C(C(=O)O)=C(CSc4nnnn4C)CS[C@H]23)c2ccc(O)cc2)C(=O)C1=O | 0.224
3 | C[C@@H](O)[C@H]1C(=O)N2C(C(=O)O)=C(S[C@@H]3CN[C@H](CNS(N)(=O)=O)C3)[C@H](C)[C@H]12 | 0.433
4 | CC(=O)O[C@H]1C[C@@H]2CC[C@@H]3[C@H](CC[C@@]4(C)[C@H]3C[C@H]([N+]3(C)CCCCC3)[C@@H]4OC(C)=O)[C@@]2(C)C[C@@H]1N1CCCCC1 | 1.85

experiment: qHTS profiling for inhibitors of Plasmodium falciparum proliferation (AID 504749);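 further: 0% = DMSO vehicle and full inhibition = artemisinin control; nearly all actives have a fitted effect of over 60% in size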; settings: P. falciparum in erythrocytes, SYBR Green DNA, 72 h; at 12.8 µM (top of the series); parasite line A
Method in brief: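 P. falciparum-infected erythrocytes (0.3% parasitemia, 2.5% hematocrit) incubated with compound 72 h at 37 C, 5% CO2. Parasite DNA detected by SYBR Green after lysis, overnight at room temperature; normalised to 0.29 uM artemisinin and DMSO.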

Row | Structure (SMILES) | activity, negative = inhibition
5 | CCOC(=O)Nc1ccc2c(c1)N(C(=O)CCN1CCOCC1)c1ccccc1S2 | 5.76% (inactive)
6 | CCCCc1cc2ccccc2c(OCCN(C)C)n1 | 8.06% (inactive)
7 | CN1CCC(OC(c2ccccc2)c2ccccc2)CC1 | -11.2% (inactive)
8 | NS(=O)(=O)c1cc(C(=O)O)cc(N2CCCC2)c1Oc1ccccc1 | 5.58% (inactive)
9 | CCCCNc1ccc(C(=O)OCCOCCOCCOCCOCCOCCOCCOCCOCCOC)cc1 | -21.5% (inactive)
10 | CC[C@H](c1ccc(O)cc1)[C@@H](CC)c1ccc(O)cc1 | -8.43% (inactive)

same assay, conditions: P. falciparum in erythrocytes, SYBR Green DNA, 72 h; at 12.8 µM (top of the series); parasite line B

Row | Structure (SMILES) | activity, negative = inhibition
11 | CCOC(=O)Nc1ccc2c(c1)N(C(=O)CCN1CCOCC1)c1ccccc1S2 | 22.5% (inactive)
12 | CCCCc1cc2ccccc2c(OCCN(C)C)n1 | 4.66% (inactive)
13 | CN1CCC(OC(c2ccccc2)c2ccccc2)CC1 | -2.27% (inactive)
14 | NS(=O)(=O)c1cc(C(=O)O)cc(N2CCCC2)c1Oc1ccccc1 | 15.6% (inactive)
15 | CCCCNc1ccc(C(=O)OCCOCCOCCOCCOCCOCCOCCOCCOCCOC)cc1 | -9.92% (inactive)
16 | CC[C@H](c1ccc(O)cc1)[C@@H](CC)c1ccc(O)cc1 | 3.18% (inactive)

same assay, conditions: P. falciparum in erythrocytes, SYBR Green DNA, 72 h; at 28.7 µM (top of the series); parasite line A

Row | Structure (SMILES) | activity, negative = inhibition
17 | CCOCCn1c(N2CCCN(C)CC2)nc2ccccc21 | 7.9% (inactive)
18 | NS(=O)(=O)Cc1noc2ccccc12 | 6.43% (inactive)
19 | CCCCC(CC)COC(=O)/C=C/c1ccc(OC)cc1 (configuration not stated) | 10.4% (inactive)
20 | CC[N+](C)(CC)CCOC(=O)C(O)(c1ccccc1)C1CCCCC1 (configuration not stated) | -48% (inactive)
21 | O=c1[nH]c(=O)n([C@H]2C[C@H](O)[C@@H](CO)O2)cc1F | 0.388% (inactive)
22 | C/C=C/c1ccc(O)c(OC)c1 | 3.92% (inactive)
23 | OC1C(O)C(O)C(O)C(O)C1O (configuration not stated) | 1.75% (inactive)
24 | COc1ccc(CN(CCN(C)C)c2ncccn2)cc1 | 12.9% (inactive)
25 | NC(=O)C1(N2CCCCC2)CCN(CCCC(=O)c2ccc(F)cc2)CC1 | 3.28% (inactive)
26 | CC(=O)OCC(=O)[C@H]1CC[C@H]2[C@@H]3CCC4=CC(=O)CC[C@]4(C)[C@H]3CC[C@]12C | -11.3% (inactive)
27 | C[C@@H](O)[C@H]1C(=O)N2C(C(=O)O)=C(S[C@@H]3CN[C@H](CNS(N)(=O)=O)C3)[C@H](C)[C@H]12 | 0.841% (inactive)
28 | CC(=O)Nc1ccc(CC(=O)O)cc1 | 9.92% (inactive)
29 | O=C(Nc1ccc([N+](=O)[O-])cc1)Nc1ccc([N+](=O)[O-])cc1 | 3.88% (inactive)
30 | CC(C)Cc1ccc(CC(=O)O)cc1 | 5.78% (inactive)
31 | C#C[C@]1(O)CC[C@H]2[C@@H]3CCC4=CC(=O)CC[C@@H]4[C@H]3CC[C@@]21CC | -9.46% (inactive)
32 | C=CCN1CCc2nc(N)sc2CC1 | -6.7% (inactive)
33 | Cc1ccccc1OCC(O)CO (configuration not stated) | 13.7% (inactive)
34 | CCN(CC)CCOc1ccccc1C(=O)CCc1ccccc1 | 2.97% (inactive)
35 | CN(Cc1ccc(C(C)(C)C)cc1)Cc1cccc2ccccc12 | -10% (inactive)
36 | O=C(Oc1cccc2cccnc12)c1ccccc1 | 5.84% (inactive)
37 | CCCCCCCCCCCCSCCOCCO | 9.57% (inactive)
38 | CCN(CC)CCOC(=O)C1(c2ccccc2)CCCC1 | -50.7% (inactive)
39 | CCCCC(CC)COC(=O)c1ccc(N(C)C)cc1 (configuration not stated) | 7.25% (inactive)
40 | CN1CCN(C2=Nc3ccccc3Sc3ccc(Cl)cc32)CC1 | -8.05% (inactive)
41 | CN(C)CCN1C(=O)c2ccccc2N(C)c2ccccc21 | -2.77% (inactive)
42 | C#C[C@]1(OC(C)=O)CC[C@H]2[C@@H]3CCC4=C/C(=N/O)CC[C@@H]4[C@H]3CC[C@@]21CC | -6.98% (inactive)
